# This is one part of a sample in which hits are shown more often than they occur.
# Vaccinia Venus – inhibitors of vaccinia virus (Venus reporter) | Vaccinia virus Venus reporter expression, fluorescence | Potency, µM (highest dose often 36.5 µM), without a hit: at the highest dose activity change, negative = inhibition, hits mostly inhibitors | 0.46% of 330,000 active | AID 720580; calls by dose curve; tested in A549 cells; note: potency is the fitted concentration of half-maximal effect; % is set by controls: 0 for no effect and ±100 for the full control effect; nearly all actives have a fitted effect of over 30% in size
# Shiga toxin inh – Shiga toxin inhibition | AID 2315 | 9.2% of 290,000 active | inhibition, % at 38.7 µM | Vero cells, Shiga toxin protein synthesis inhibition reporter; in the data active = inhibition mostly above about 28%, no sharp cut-off; inactive = mostly below about 43%; note: 0% is about no effect
# Marburg entry inh – Marburg virus entry inhibition | Marburg virus pseudotyped entry inhibition, cell reporter | Potency, µM (top dose mostly 37.8 µM), for the others: top-dose activity change, negative = inhibition, hits mostly inhibitors | 1.8% of 300,000 active | AID 540276; calls by dose curve; tested in HEK293 cells; note: potency is the fitted concentration of half-maximal effect; % is set by controls: 0 for no effect and ±100 for the full control effect
# VACV mCherry inh – vaccinia inhibition (mCherry reporter); Vaccinia virus mCherry reporter infection, fluorescence; Potency, µM (highest dose often 36.5 µM), without a hit: at the top dose activity change, negative = inhibition, hits mostly inhibitors; 0.63% of 310,000 active; AID 720579; calls by dose curve; tested in A549 cells; note: potency is the fitted concentration of half-maximal effect; % is set by controls: 0 for no effect and ±100 for the full control effect; nearly all actives have a fitted effect of over 35% in size
# Cycloheximide cs – counter-screen for Shiga toxin inhibitors: cycloheximide protein synthesis inhibition | AID 2314 | 12% of 300,000 active | cell reporter, cycloheximide protein synthesis inhibition counterscreen | max response, %; in the data active = max response mostly above about 13%, no sharp cut-off; inactive = mostly below about 14%; note: read at 38.3 µM for the half of the compounds with a filed dose; 0% is about no effect
# Lassa entry inh – Lassa virus entry inhibition | Lassa virus pseudotype entry inhibition, cell reporter | Potency, µM (titrated, usually from 37.9 µM), for the others: top-dose activity change, negative = inhibition, hits mostly inhibitors | 1.2% of 300,000 active | AID 540256; calls by dose curve; tested in HEK293 cells; note: potency is the fitted concentration of half-maximal effect; % is set by controls: 0 for no effect and ±100 for the full control effect; nearly all actives have a fitted effect of over 50% in size
# The depositor's hits bear a star; i = inactive; ? = inconclusive; nt = no result shown; + = active, no number; [ ] = another dose, or the depositor's remark.
SMILES,Vaccinia Venus,Shiga toxin inh,Marburg entry inh,VACV mCherry inh,Cycloheximide cs,Lassa entry inh
CCC(Sc1nc2ccccc2c2nc3ccccc3n12)C(=O)NCc1ccco1 (configuration not stated),nt,-3.1,-2.6%,nt,0.9,nt
Cc1cccc(-n2ncc3c(N4CCN(CCO)CC4)ncnc32)c1,-0.8%,nt,nt,-14.5%,nt,12.0%[46.1 µM]
CC1Oc2ccccc2N(CC(=O)Nc2ccc3c(c2)OCO3)C1=O (configuration not stated),nt,27.4,20.6%,nt,15.9,-8.8%
Cc1ccc(/C=N/NC(=O)Cc2cccn2C)s1,-3.9%,58.2*,10.4%,-7.2%,49.1*,?
COc1ccc2c(CC(=O)Nc3ccc4nc(N5CCOCC5)sc4c3)coc2c1,-16.7%,nt,nt,-19.3%,nt,nt
O=c1cc(-c2ccc(F)cc2)nc(SCc2nc(-c3cccc(C(F)(F)F)c3)no2)[nH]1,-5.1%,nt,nt,-12.0%,nt,3.3%[46.1 µM]
Cc1nn(-c2ccccc2)c2nc(C3CC3)cc(C(=O)Nc3cccc(F)c3)c12,-28.0%,nt,nt,-26.2%,nt,?
Fc1ccccc1Nc1nc2ccccc2o1,-19.8%,97.5*,?,?,45.0*,?
COc1ccccc1Cc1nc(-c2ccncc2)no1,nt,20.7,nt,nt,20.2*,nt
COc1ccc(C(=O)OCC(=O)NC(C)(C)C)cc1[N+](=O)[O-],-1.9%,-9.3,-1.8%,-13.0%,-3.1,1.5%
COc1cccc(Nc2ncc(C#N)c(N)n2)c1,?,81.1*,?,-7.4%,38.6*,-9.9%[46.1 µM]
Cc1ccsc1C(=O)NNC(=O)C1CC=CCC1C(=O)O (configuration not stated),1.9%,+,?,-14.8%,45.0*,0.4%
CC(C)OC(=O)CSc1nnnn1-c1ccc2c(c1)OCCO2,-15.0%,64.1*,-0.4%,-3.1%,35.4*,22.3%
COc1ccccc1NC(=O)c1oc2ccc(C)cc2c1C,-10.5%,101.1,0.0%,nt,34.4*,3.8%
Cc1c(O)ccc(C(=O)COc2ccc(F)cc2)c1O,?,i,17.1%,nt,37.7*,-11.3%
C=CCN1C(=O)CC[C@@]23C1=NC(C(=O)OC)=C(C(=O)OC)[C@@H]2N(CC=C)c1ccccc13,nt,nt,-2.9%[14.2 µM],nt,nt,nt
CCc1ccc(N2CC(C(=O)N/N=C/c3ccccc3OC)CC2=O)cc1 (configuration not stated),-18.6%,3.2,1.2%[46.1 µM],-23.5%,-10.2,?
COc1cccc(C(=O)CC(=O)C(=O)Nc2ccc(C)cc2Cl)c1,-15.7%,38.3*,-28.9%[46.1 µM],-3.7%,11.9*,28.9%[46.1 µM]
COc1ccc2c(c1)CCC1C2=NN(/C(C)=C\C(C)=O)C1c1ccc(F)cc1 (configuration not stated),nt,60.1*,nt,nt,61.6*,nt
O=C(O)c1cc(N/N=C/C=C/c2ccccc2)ccc1Cl,0.5%,171.9*,?,-5.6%,39.7*,-25.9%
Oc1ccc(-c2cnccn2)cc1CN1CCN(C2CCCCC2)CC1,5.0%,nt,nt,-8.8%,nt,nt
Cc1ccccc1-c1noc(-c2cc3ccccc3oc2=O)n1,-3.1%,nt,nt,-12.4%,nt,24.3%[46.1 µM]
CCN(CC)S(=O)(=O)c1cccc(C(=O)N/N=C/c2c(C)nn(-c3ccccc3)c2Cl)c1,-2.9%,-15.3,-2.8%,-14.7%,-1.5,4.5%
CCS(=O)(=O)N1CCN(c2cnn(-c3ccccc3)c(=O)c2Cl)CC1,-2.7%,4.0,20.4%[46.1 µM],1.0%,-3.4,13.0%
Cc1nnc(OCc2nc3ccccc3n2C)c2ccccc12,?,67.5*,18.0%,nt,33.4*,9.2%
SMILES,Vaccinia Venus,Shiga toxin inh,Marburg entry inh,VACV mCherry inh,Cycloheximide cs,Lassa entry inh
Cc1nnc(N/N=C/c2cccc(OCc3ccc(Cl)c(Cl)c3)c2)n1N,?,46.9*,?,?,39.0*,?
O=P(Cc1ccccc1)(c1ccccc1)c1ccccc1,-18.8%,-6.4,2.5%,-1.9%,0.9,0.4%
O=C(CCc1nc(-c2ccccc2)no1)N1CCCC1,-12.0%,21.0,12.1%,nt,14.2,0.5%
O=C(C[n+]1ccccn1)c1ccccc1,-10.3%,40.5*,7.6%,?,14.6*,29.7%
CCOc1ccc2nc(NC(=O)c3ccc(C)o3)sc2c1,-22.6%,nt,?,-14.2%,nt,8.91µM*
S=c1[nH]nc(-c2ccccc2)o1,-4.8%,29.4,2.9%,-14.7%,5.1,13.6%
O=C(OCC#CCSc1nnc(-c2ccccc2)o1)c1ccco1,?,28.7,0.5%,?,6.7,0.3%
CCN1CCN(/C=N/c2nc3c(s2)CCCC3)CC1,-7.1%,-19.2,5.8µM*,i,18.6*,?
Cc1ccc(/C(O)=C2\C(=O)C(=O)N(Cc3cccnc3)C2c2ccccc2[N+](=O)[O-])cc1 (configuration not stated),11.5%,83.3*,?,-2.1%,37.3*,17.0%
CCn1c(SCC(=O)Nc2ccc(Br)cn2)nnc1C1CC1,-9.5%,2.9,4.9%[46.1 µM],i,1.1,-3.3%[46.1 µM]
c1ccc(CCc2ccccc2-c2nc(-c3cccnc3)no2)cc1,-13.1%,-9.0,?,nt,3.5,-13.9%
O=C(Nc1ccc(F)cc1)/C(Cl)=C/c1ccccc1,-10.1%,62.4*,?,-21.7%,39.9*,-24.9%
COc1cccc(CN(C(=O)c2cnccn2)C(C(=O)NC2CCCCC2)c2cc(OC)c(OC)c(OC)c2)c1 (configuration not stated),-2.4%,-7.2,1.2%[46.1 µM],i,-4.0,nt
CC(C)(C)c1ccc(NC(=O)c2ccc(=O)[nH]n2)cc1,-14.1%,110.9*,?,-16.0%,54.0*,?
COc1ccc(C(=O)Nc2nc(C)cc(C)n2)cc1,5.5%,14.5,5.4%,i,0.6,27.4%
O=C(Nc1ccc2c(c1)oc1ccccc12)C1CC1,-17.7%,95.3*,?,i,46.3*,12.4%
CN1CCN(C(c2ccc(Cl)cc2)c2cc(Cl)c3cccnc3c2O)CC1 (configuration not stated),-25.4%,4.6,?,-26.5%,3.4,10µM*
COc1cc(=O)n2c(c1C(=O)NC(C)c1ccco1)CCN(CC=C(C)C)CC2 (configuration not stated),-11.4%,nt,nt,-10.2%,nt,nt
Cc1cc(C)c(C(=O)COC(=O)Cn2c(C)csc2=O)cc1C,-23.1%,44.5*,-1.4%,-8.8%,24.0*,3.5%
O=C1CC(c2ccccc2Cl)=NN(c2ncnc3ccccc23)C1=O,0.5%,93.7*,-14.4%,-0.2%,40.9*,-4.1%
O=C(Oc1ccc2cccc(OC(=O)N3CCOCC3)c2c1)N1CCOCC1,-1.3%,-10.2,2.8%,-6.3%,-0.8,5.0%
NC(=S)N/N=C/c1ccc(-c2ccc(SC(F)F)cc2)o1,?,41.1*,?,?,37.7*,?
O=c1c2ccccc2cnn1-c1nc2ccccc2[nH]1,nt,-34.8,0.291µM*,nt,-10.5,0.326µM*
COc1ccc(CCNC(=O)C2CC3Cn4c(nc5ccccc54)C3N2Cc2ccccc2)cc1 (configuration not stated),-16.9%,nt,nt,-1.1%,nt,nt
O=C(Nc1ccc(F)cc1)c1cc(Cl)sc1Cl,-6.6%,77.4*,-0.2%[46.1 µM],i,29.2*,-11.4%
CN(Cc1cc(=O)n2ccsc2n1)c1ccccc1,-6.6%,-2.5,-10.1%,-6.0%,2.1,0.9%
COc1ccc(-c2nnc(SCC(=O)c3ccc[nH]3)n2-c2ccccc2)cc1,-12.7%,81.5*,23.5%,-17.0%,33.9*,1.9%
COc1ccc(CNC(=O)CSc2nnc3c(n2)[nH]c2ccccc23)cc1,-2.4%,-7.7,0.2%[46.1 µM],-2.4%,-3.6,6.9%
